Test results published in the supplement of paper PMC7411054.

How the values were obtained:
Experiment in all cases: phenotypically active (imaging signature differs from DMSO and reproducible) at any of 0.3-9 uM (binary (1 = active, 0 = inactive)); higher = active
Details in all cases: treatment time: 24 h
A549-ACTB-RAB5A = tested on: A549-ACTB-RAB5A
Method in brief: (§1)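 Each of fifteen gene-edited A549, HepG2 and WPMY1 reporter lines, marked with BFP for segmentation and GFP and RFP/FusionRed, was treated in four wells at 0.3, 1, 3 or 9 µM for 24 h prior to live imaging. Normalisation of per-well live-cell features used solvent control wells. Deviation needed ≥3 of 4 wells beyond the 95th percentile of control Euclidean distances, and reproducibility needed a median replicate Pearson correlation above the 95th percentile of non-replicates. Both were required for phenotypic activity.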

A549-CANX-COX4 = tested on: A549-CANX-COX4
Method in brief: as §1

A549-GM130-SQSTM1 = tested on: A549-GM130-SQSTM1
Method in brief: as §1

A549-TP53BP1-CLTA = tested on: A549-TP53BP1-CLTA
Method in brief: as §1

A549-TUBA1B-RELA = tested on: A549-TUBA1B-RELA
Method in brief: as §1

HepG2-ACTB-RAB5A = tested on: HepG2-ACTB-RAB5A
Method in brief: as §1

HepG2-CANX-COX4 = tested on: HepG2-CANX-COX4
Method in brief: as §1

HepG2-GM130-SQSTM1 = tested on: HepG2-GM130-SQSTM1
Method in brief: as §1

HepG2-TP53BP1-CLTA = tested on: HepG2-TP53BP1-CLTA
Method in brief: as §1

HepG2-TUBA1B-RELA = tested on: HepG2-TUBA1B-RELA
Method in brief: as §1

WPMY1-ACTB-RAB5A = tested on: WPMY1-ACTB-RAB5A
Method in brief: as §1

WPMY1-CANX-COX4 = tested on: WPMY1-CANX-COX4
Method in brief: as §1

WPMY1-GM130-SQSTM1 = tested on: WPMY1-GM130-SQSTM1
Method in brief: as §1

WPMY1-TP53BP1-CLTA = tested on: WPMY1-TP53BP1-CLTA
Method in brief: as §1

WPMY1-TUBA1B-RELA = tested on: WPMY1-TUBA1B-RELA
Method in brief: as §1

Measured: phenotypically active

COC1=C(O)C(=O)c2ccccc2C1=O [2-hydroxy-3-methoxy-naphtoquinone]
inactive: A549-ACTB-RAB5A 0 | A549-CANX-COX4 0 | A549-GM130-SQSTM1 0 | A549-TP53BP1-CLTA 0 | A549-TUBA1B-RELA 0 | HepG2-ACTB-RAB5A 0 | HepG2-CANX-COX4 0 | HepG2-GM130-SQSTM1 0 | HepG2-TP53BP1-CLTA 0 | HepG2-TUBA1B-RELA 0 | WPMY1-ACTB-RAB5A 0 | WPMY1-CANX-COX4 0 | WPMY1-GM130-SQSTM1 0 | WPMY1-TP53BP1-CLTA 0 | WPMY1-TUBA1B-RELA 0

CCN(CC)C(C)CN1c2ccccc2Sc2ccccc21 (stereo not given) [profenamine]
inactive: A549-ACTB-RAB5A 0 | A549-CANX-COX4 0 | A549-GM130-SQSTM1 0 | A549-TP53BP1-CLTA 0 | A549-TUBA1B-RELA 0 | HepG2-ACTB-RAB5A 0 | HepG2-CANX-COX4 0 | HepG2-GM130-SQSTM1 0 | HepG2-TP53BP1-CLTA 0 | HepG2-TUBA1B-RELA 0 | WPMY1-ACTB-RAB5A 0 | WPMY1-CANX-COX4 0 | WPMY1-GM130-SQSTM1 0 | WPMY1-TP53BP1-CLTA 0 | WPMY1-TUBA1B-RELA 0

O=C(NCCO)c1cc(C(=O)NCCO)cc(C(=O)NCCO)c1
inactive: A549-ACTB-RAB5A 0 | A549-CANX-COX4 0 | A549-GM130-SQSTM1 0 | A549-TP53BP1-CLTA 0 | A549-TUBA1B-RELA 0 | HepG2-ACTB-RAB5A 0 | HepG2-CANX-COX4 0 | HepG2-GM130-SQSTM1 0 | HepG2-TP53BP1-CLTA 0 | HepG2-TUBA1B-RELA 0 | WPMY1-ACTB-RAB5A 0 | WPMY1-CANX-COX4 0 | WPMY1-GM130-SQSTM1 0 | WPMY1-TP53BP1-CLTA 0 | WPMY1-TUBA1B-RELA 0

COc1cc(C=O)c([N+](=O)[O-])cc1OC
inactive: A549-ACTB-RAB5A 0 | A549-CANX-COX4 0 | A549-GM130-SQSTM1 0 | A549-TP53BP1-CLTA 0 | A549-TUBA1B-RELA 0 | HepG2-ACTB-RAB5A 0 | HepG2-CANX-COX4 0 | HepG2-GM130-SQSTM1 0 | HepG2-TP53BP1-CLTA 0 | HepG2-TUBA1B-RELA 0 | WPMY1-ACTB-RAB5A 0 | WPMY1-CANX-COX4 0 | WPMY1-GM130-SQSTM1 0 | WPMY1-TP53BP1-CLTA 0 | WPMY1-TUBA1B-RELA 0

C[C@H](CCC(=O)NCC(=O)O)[C@H]1CC[C@H]2[C@@H]3[C@H](O)C[C@@H]4C[C@H](O)CC[C@]4(C)[C@H]3C[C@H](O)[C@]12C [Glycocholic acid]
inactive: A549-ACTB-RAB5A 0 | A549-CANX-COX4 0 | A549-GM130-SQSTM1 0 | A549-TP53BP1-CLTA 0 | A549-TUBA1B-RELA 0 | HepG2-ACTB-RAB5A 0 | HepG2-CANX-COX4 0 | HepG2-GM130-SQSTM1 0 | HepG2-TP53BP1-CLTA 0 | HepG2-TUBA1B-RELA 0 | WPMY1-ACTB-RAB5A 0 | WPMY1-CANX-COX4 0 | WPMY1-GM130-SQSTM1 0 | WPMY1-TP53BP1-CLTA 0 | WPMY1-TUBA1B-RELA 0

C=C(C)[C@@H]1CC[C@]2(CO)CC[C@]3(C)[C@H](CC[C@@H]4[C@@]5(C)CC[C@H](O)C(C)(C)[C@@H]5CC[C@]43C)[C@@H]12 [Betulin]
inactive: A549-ACTB-RAB5A 0 | A549-CANX-COX4 0 | A549-GM130-SQSTM1 0 | A549-TP53BP1-CLTA 0 | A549-TUBA1B-RELA 0 | HepG2-ACTB-RAB5A 0 | HepG2-CANX-COX4 0 | HepG2-GM130-SQSTM1 0 | HepG2-TP53BP1-CLTA 0 | HepG2-TUBA1B-RELA 0 | WPMY1-ACTB-RAB5A 0 | WPMY1-CANX-COX4 0 | WPMY1-GM130-SQSTM1 0 | WPMY1-TP53BP1-CLTA 0 | WPMY1-TUBA1B-RELA 0

CCCCCC1CC1CC1CC1CCCCCCCC(=O)O (stereo not given)
inactive: A549-ACTB-RAB5A 0 | A549-CANX-COX4 0 | A549-GM130-SQSTM1 0 | A549-TP53BP1-CLTA 0 | A549-TUBA1B-RELA 0 | HepG2-ACTB-RAB5A 0 | HepG2-CANX-COX4 0 | HepG2-GM130-SQSTM1 0 | HepG2-TP53BP1-CLTA 0 | HepG2-TUBA1B-RELA 0 | WPMY1-ACTB-RAB5A 0 | WPMY1-CANX-COX4 0 | WPMY1-GM130-SQSTM1 0 | WPMY1-TP53BP1-CLTA 0 | WPMY1-TUBA1B-RELA 0

CC[C@]12CCCN3CCc4c(n(c5ccccc45)[C@@](O)(C(=O)OC)C1)[C@@H]32 [Vincamine]
inactive: A549-ACTB-RAB5A 0 | A549-CANX-COX4 0 | A549-GM130-SQSTM1 0 | A549-TP53BP1-CLTA 0 | A549-TUBA1B-RELA 0 | HepG2-ACTB-RAB5A 0 | HepG2-CANX-COX4 0 | HepG2-GM130-SQSTM1 0 | HepG2-TP53BP1-CLTA 0 | HepG2-TUBA1B-RELA 0 | WPMY1-ACTB-RAB5A 0 | WPMY1-CANX-COX4 0 | WPMY1-GM130-SQSTM1 0 | WPMY1-TP53BP1-CLTA 0 | WPMY1-TUBA1B-RELA 0

NCC[C@H](O)C(=O)N[C@H]1C[C@@H](N)[C@H](O[C@H]2O[C@H](CN)[C@@H](O)[C@H](O)[C@H]2O)[C@@H](O)[C@@H]1O[C@H]1O[C@H](CO)[C@@H](O)[C@H](N)[C@H]1O [Amikacin hydrate]
inactive: A549-ACTB-RAB5A 0 | A549-CANX-COX4 0 | A549-GM130-SQSTM1 0 | A549-TP53BP1-CLTA 0 | A549-TUBA1B-RELA 0 | HepG2-ACTB-RAB5A 0 | HepG2-CANX-COX4 0 | HepG2-GM130-SQSTM1 0 | HepG2-TP53BP1-CLTA 0 | HepG2-TUBA1B-RELA 0 | WPMY1-ACTB-RAB5A 0 | WPMY1-CANX-COX4 0 | WPMY1-GM130-SQSTM1 0 | WPMY1-TP53BP1-CLTA 0 | WPMY1-TUBA1B-RELA 0

NC12CC3CC(CC(C3)C1)C2 [amantadine]
inactive: A549-ACTB-RAB5A 0 | A549-CANX-COX4 0 | A549-GM130-SQSTM1 0 | A549-TP53BP1-CLTA 0 | A549-TUBA1B-RELA 0 | HepG2-ACTB-RAB5A 0 | HepG2-CANX-COX4 0 | HepG2-GM130-SQSTM1 0 | HepG2-TP53BP1-CLTA 0 | HepG2-TUBA1B-RELA 0 | WPMY1-ACTB-RAB5A 0 | WPMY1-CANX-COX4 0 | WPMY1-GM130-SQSTM1 0 | WPMY1-TP53BP1-CLTA 0 | WPMY1-TUBA1B-RELA 0

Cc1ccc([N+](=O)[O-])cc1S(=O)(=O)N(C)C
inactive: A549-ACTB-RAB5A 0 | A549-CANX-COX4 0 | A549-GM130-SQSTM1 0 | A549-TP53BP1-CLTA 0 | A549-TUBA1B-RELA 0 | HepG2-ACTB-RAB5A 0 | HepG2-CANX-COX4 0 | HepG2-GM130-SQSTM1 0 | HepG2-TP53BP1-CLTA 0 | HepG2-TUBA1B-RELA 0 | WPMY1-ACTB-RAB5A 0 | WPMY1-CANX-COX4 0 | WPMY1-GM130-SQSTM1 0 | WPMY1-TP53BP1-CLTA 0 | WPMY1-TUBA1B-RELA 0
